Nine compounds from PubChem BioAssay (Tox21) can be followed below.

Test [1] in a line: qHTS assay to identify small molecule antagonists of the vitamin D receptor (VDR) signaling pathway - cell viability counter screen (AID 743225). Further: on the % scale 0 is the no-effect control and ±100 the full control effect; nearly all actives have a fitted effect of over 50% in size. An outline of the steps: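 Parallel cytotoxicity test: VDR-UAS-bla HEK 293T, 3 nM (final) 1-alpha,25-dihydroxyvitamin D3 with test compound, 16 h, 37C. Endpoint is CellTiter-Glo luminescence in the same wells.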
(In general: In qHTS, concentration-response curves come from the screen itself.)

The nature of test [2]: qHTS assay to identify small molecule agonists of the NFkB signaling pathway (AID 1159509; active means well fitted curve in the direction sought with a large enough effect in the signal ratio in the repeat runs, not every such curve was filed as active; the % refers to the signal ratio; further: series mostly up to about 61 µM; on the % scale 0 is the no-effect control and ±100 the full control effect). An outline of the steps: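 NFkB-bla ME-180 cells with a beta-lactamase reporter under an NF-kB response element were plated overnight, treated with compounds in DMSO for 5 hr at 37 C, then loaded with FRET substrate for 1.5 hr at room temperature.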
Test [3] can be described thus: qHTS assay to identify small molecule agonists of the NFkB signaling pathway - cell viability counter screen (AID 1159515; calls by dose curve; further: series mostly up to about 61 µM; on the % scale 0 is the no-effect control and ±100 the full control effect; nearly all actives have a fitted effect of over 55% in size). In outline:
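NFkB-bla ME-180 cells, 2,000/well, were plated overnight at 37 C, 5% CO2, then exposed to compounds in DMSO for 5 hr. After the bla FRET read, CellTiter-Glo was added to the same wells; luminescence was read after 30 min at room temperature.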

Test [4] in a line: qHTS assay to identify small molecule agonists of the endoplasmic reticulum stress response signaling pathway (AID 1159516; active means well fitted activation curve with a large enough effect in the signal ratio in the repeat runs, not every such curve was filed as active; the % refers to the signal ratio; further: on the % scale 0 is the no-effect control and ±100 the full control effect). In outline:
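CellSensor ESRE-bla HeLa cells, carrying a beta-lactamase reporter driven by the ER stress response element, were plated overnight and exposed to compounds for 5 hr at 37 C. Reporter activity was read as FRET substrate fluorescence after 2 hr at room temperature.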

Test [5] is described as follows: qHTS assay to identify small molecule agonists of the endoplasmic reticulum stress response signaling pathway - cell viability counter screen (AID 1159517; calls by dose curve; further: series mostly up to about 61 µM; on the % scale 0 is the no-effect control and ±100 the full control effect; nearly all actives have a fitted effect of over 50% in size). An outline of the steps: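 Counter-screen wells were identical to the reporter wells. Cells were plated at 1,500 per well and dosed for 5 hr, then read for luminescence 30 min after CellTiter-Glo addition.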

A short description of test [6]: qHTS assay to identify small molecule antagonists of the retinoid-related orphan receptor gamma (ROR-gamma) signaling pathway - cell viability counter screen (AID 1159520). Further: on the % scale 0 is the no-effect control and ±100 the full control effect; nearly all actives have a fitted effect of over 50% in size. An outline of the steps:
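Tet-on ROR gamma CHO cells were given compounds for 2 hr, then doxycycline hyclate at 1 uM final, and incubated 16 hr at 37 C. Viability was measured as ATP content by CellTiter-Glo luminescence.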

In test [7] the target is Nuclear receptor ROR-gamma (Homo sapiens) (UniProt P51449). Kind of test: qHTS assay to identify small molecule antagonists of the retinoid-related orphan receptor gamma (ROR-gamma) signaling pathway (AID 1159521; further: nearly all actives have a fitted effect of over 50% in size; further: potency means the concentration at half of the fitted maximal effect). In outline: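 Decreased RORE-driven luciferase luminescence indicates antagonism. Tet-on RORγ CHO cells received compound, then 1 uM final doxycycline 2 h later; signal read after 16 h incubation.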

A short description of test [8]: qHTS assay to identify small molecule agonists of the AP-1 signaling pathway (AID 1159526; calls by dose curve; further: on the % scale 0 is the no-effect control and ±100 the full control effect).
Test [9] can be described thus: qHTS assay to identify small molecule agonists of the RXR signaling pathway - cell viability counter screen (AID 1159529). An outline of the steps:
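In this parallel viability measure, GeneBLAzer RXR-alpha HEK 293T cells (2% charcoal-stripped FBS) were given a 5 hr preincubation, treated with compounds 16 hr at 37 C, and read by CellTiter-Glo luminescence.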

Test [10] is described as follows: qHTS assay to identify small molecule antagonists of the retinoid acid receptor (RAR) signaling pathway - cell viability counter screen (AID 1159551). Further: on the % scale 0 is the no-effect control and ±100 the full control effect; nearly all actives have a fitted effect of over 35% in size. In outline:
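C3RL4 cells were seeded overnight at 37 C, then treated with compounds plus 1 uM (final) retinol for 6 h at 37 C. Viability was read as ATP by CellTiter-Glo luminescence after 30 min at room temperature.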

Test [11] is described as follows: qHTS assay to identify small molecule antagonists of the retinoic acid receptor (RAR) signaling pathway (AID 1159552). An outline of the steps: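 C3RL4 RARE-luc cells, overnight plating; retinol 1 uM final added right after compound; 6 hr 37 C; luciferase read at 30 min RT.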
The nature of test [12]: qHTS assay to identify small molecule agonists of the retinoic acid receptor (RAR) signaling pathway (AID 1159553). Further: potency means the concentration at half of the fitted maximal effect. In outline: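 C3RL4 cells carrying a RARE luciferase reporter were plated overnight at 37 C, then exposed to compounds in DMSO for 6 hr at 37 C and 5% CO2. Luminescence was read 30 min after luciferase reagent addition at room temperature.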
The nature of test [13]: qHTS assay to identify small molecule agonists of the AP-1 signaling pathway - cell viability counter screen (AID 1159525; calls by dose curve; further: nearly all actives have a fitted effect of over 55% in size). In outline:
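AP-1-bla ME-180 cells in Opti-MEM with 0.5% dialyzed FBS, compound exposure 5 h at 37 C in 15-point titration. Viability read in the same wells as ATP content by CellTiter-Glo luminescence, normalised to tetra-n-octylammonium bromide and DMSO controls.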

Test [14] in a line: qHTS assay to identify small molecule antagonists of the estrogen related receptor (ERR) signaling pathway - cell viability counter screen (AID 1224818).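 Further: series mostly up to about 46 µM; viability measured after 17.5 h of compound exposure; on the % scale 0 is the no-effect control and ±100 the full control effect.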 An outline of the steps:
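ERR reporter cells plated 6 h at 37 C/5% CO2, then compounds in DMSO pin-transferred and incubated 17.5 h at 37 C. Viability read as CellTiter-Fluor fluorescence after 30 min at 37 C.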

Test [15] can be described thus: qHTS assay to identify small molecule antagonists of the estrogen related receptor signaling pathway with the pleiotropic PPARgamma coactivator (PGC) cell viability counter screen (AID 1224822). An outline of the steps: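 PGC/ERR cells were seeded at 2,000 cells/well, rested 6 h at 37 C/5% CO2, then given compounds in DMSO by pin tool and incubated 17.5 h at 37 C. Viability came from CellTiter-Fluor fluorescence after 30 min.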

In test [16] the target is Retinoic acid receptor RXR-alpha (Homo sapiens) (UniProt P19793). Kind of test: qHTS assay to identify small molecule agonists of the RXR signaling pathway (AID 1159527; calls by dose curve; further: on the % scale 0 is the no-effect control and ±100 the full control effect; nearly all actives have a fitted effect of over 35% in size). In outline: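 16 hr incubation of compound-treated RXR-alpha-UAS-bla HEK 293T cells (2% charcoal-stripped FBS, 37 C) preceded a 2 hr room-temperature LiveBLAzer FRET substrate step and blue/green fluorescence measurement.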

Records with an inconclusive call do not appear. Values without a mark were called inactive. The source made the active and inactive calls. Unless noted, the call rests on the fitted dose curve; in most records, active means well fitted curve in the direction sought with a large enough effect in the repeat runs; inconclusive means weak or mixed curves; inactive means no such curve, though single readings can be large; an effect the other way counts as inactive or inconclusive.

Sequence of Retinoic acid receptor RXR-alpha (Homo sapiens) (P19793 whole entry, looked up): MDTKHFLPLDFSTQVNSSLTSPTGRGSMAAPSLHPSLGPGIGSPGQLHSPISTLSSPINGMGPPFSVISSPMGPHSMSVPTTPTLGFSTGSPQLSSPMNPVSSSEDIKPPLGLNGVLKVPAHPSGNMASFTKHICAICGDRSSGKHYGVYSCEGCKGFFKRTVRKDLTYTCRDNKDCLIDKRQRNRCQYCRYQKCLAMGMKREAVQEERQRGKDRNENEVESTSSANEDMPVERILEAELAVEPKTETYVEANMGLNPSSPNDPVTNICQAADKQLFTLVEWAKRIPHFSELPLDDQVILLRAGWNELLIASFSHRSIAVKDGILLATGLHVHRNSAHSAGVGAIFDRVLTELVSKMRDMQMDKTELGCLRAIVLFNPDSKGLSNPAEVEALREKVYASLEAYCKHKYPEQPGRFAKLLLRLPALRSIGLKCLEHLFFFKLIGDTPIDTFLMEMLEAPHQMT

For `Oc1ccc(Oc2ccccc2)cc1`, the call in test [1], in test [2], in [3], in test [4], in [5] and in test [10] was inactive. The call in [11] was inactive. Further, the Potency result in test [6], in [7], in test [8], in [9] and in test [12] was “inactive” throughout.

For `Cc1c(Nc2ncccc2C(=O)O)cccc1C(F)(F)F`, the result in [1], in test [2], in [3], in test [4], in [5] and in test [13] was inactive. In addition, the compound was classed as inactive in [10] and in test [11]. Moreover, the Potency result in [6], in [7] and in test [8] was “inactive” in each case.

For `O=Cc1ccc(Cl)c([N+](=O)[O-])c1`, the call in test [1], in test [2], in test [3], in test [4], in test [5] and in test [13] was inactive. The Potency entry in test [6], in [8] and in test [9] was “inactive” each time. The Potency in test [7] is 54.5 µM (active).

Consider `COc1ccc(C(=O)Nc2ccccc2)cc1[N+](=O)[O-]`, for which the call in [1], in test [2], in [3], in test [4], in [5] and in [13] was inactive. Besides, the compound was classed as inactive in test [10] and in test [11]. Moreover, the Potency result in [6], in [7] and in test [8] was “inactive” in each case. Further, the Potency in test [12] was 30.9 µM (active).

Consider `NC(=O)c1ccccc1`, for which the call in test [1], in test [2], in test [3], in test [4], in test [5] and in [13] was inactive. The compound was classed as inactive in [14] and in test [15]. The Potency entry in test [6], in test [7], in test [8], in test [9] and in test [12] was “inactive” in each case.

With `COC=O`, the values for the viability change, negative = cytotoxic in test [1] and in test [13] were 18% [at 6.95 µM] and 12.8% [at 6.97 µM], respectively. The activation in test [2] is 0.465% [at 6.95 µM]; in test [4] it was -0.899% [at 6.95 µM]; in test [8], -1.7% [at 6.97 µM]; in test [12], 3.97% [at 8.36 µM]. The activity, negative = cytotoxic in test [3] was -3.71% [at 6.95 µM]. Also, the activity change, negative = cytotoxicity in test [5] was -18.1% [at 6.95 µM]. In addition, the activity, negative = cytotoxicity in test [6] is -1.04% [at 8.39 µM]. Moreover, the activity change, negative = inhibition in [7] is -0.709% [at 8.39 µM]. In addition, the activity, negative = inhibition in test [11] was -0.361% [at 8.39 µM].

`O=C(Nc1ccc2c(c1)Cc1ccccc1-2)C(F)(F)F`: the compound was classed as inactive in test [1], in [2], in test [3], in test [4], in test [5] and in test [10]. For the same compound, the result in test [11] was inactive. Moreover, the Potency entry in [6], in [7], in [8] and in test [9] was “inactive” in each case. Moreover, in [12], the Potency was 6.86 µM (active).

`SCCOCCOCCS`: the result in test [1], in test [2], in [3], in test [4], in test [5] and in test [13] was inactive. Moreover, in [10], the call was inactive. Besides, the Potency entry in test [6], in [7] and in [8] was “inactive” in each case.

Turning to `C=CC(=O)OCCCCCCCCCC`, the result in test [1], in test [2], in test [3], in test [4], in test [5] and in test [13] was inactive. Also, the compound was classed as inactive in test [16] and in test [10]. The Potency result in test [6], in [7], in test [9] and in [12] was “inactive” throughout.
